Screens as filed in PubChem.
A1 inh = blocks A1 activity; 0.51% of 21,000 active; MEF A1-2A-BIM cells, caspase-Glo luminescence, 3 h; percent of clofoctol signal, DMSO as zero; caspase activation, % (concentration not given with the values);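 active means most replicate scores above 10, or exactly half above 10 with mean activity above 10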;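 further: effector caspase 3 and 7 activity cleaving a DEVD luciferin substrate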
Numbers without * were called inactive. This excerpt belongs to a sample that is enriched for hits.

SMILES	A1 inh
O=C(CCn1c(SCc2cccc(F)c2)nc2ccccc2c1=O)NCCc1ccccc1	19.4*
OC[C@H]1O[C@@H](n2cnc3c(NCc4ccco4)ncnc32)[C@H](O)[C@@H]1O	0.2
FC(F)(F)c1cc(Oc2ccc(Cl)cc2)c2cc(Cl)ccc2n1	0.0
CC12CC3(C)CC(C)(C1)CC(CN=Cc1ccc(O)cc1)(C2)C3	12.8*
COc1ccc(CCNC(=O)c2ccc3c(c2)NC(=O)/C(=C\c2ccc(C)cc2)S3)cc1OC	0.0
Cc1ccc(C(=O)Oc2c(C)cc(-c3nn(C)c(=O)c4ccccc34)cc2C)cc1	-0.9
COc1ccc(C(c2ccc3cccnc3c2O)N2CCOCC2)cc1 (stereo unspecified)	42.8*
Cc1ccc(N2C(=O)N(CC(=O)Nc3ccccc3)c3ccccc3S2(=O)=O)cc1Cl	0.2
C[C@@H]1CN([C@H](C)CO)C(=O)c2cc(NS(=O)(=O)c3cccs3)ccc2O[C@H]1CN(C)C(=O)Nc1ccc(F)cc1	-0.2
Cc1nc2c3ccccc3n(CC(=O)c3ccc(Br)cc3)c(=O)n2n1	0.4
COc1ccc2[nH]c3c(=O)n(CC(=O)N4CCN(c5ccc(F)cc5)CC4)c(=S)[nH]c3c2c1	4.3
CN(C)c1ncnc2c1ncn2C1OC(CO)C(N)C1O (stereo unspecified)	0.8
O=C(CSc1ccc(-c2cccnc2)nn1)c1ccc(F)cc1	-1.1
O=C(NCC1CCCO1)c1ccc(Cn2c(=S)[nH]c3ccccc3c2=O)cc1 (stereo unspecified)	1.0
CC1CCN(C(=O)Cn2nc(-c3ccc(Cl)cc3)ccc2=O)CC1	1.1
COc1cc(O)c(C(=O)c2c(C)cc(O)cc2OC)c(O)c1	0.2
CC(=O)NC1CC(C)(C)N(OC(=O)c2ccccn2)C(C)(C)C1	0.3
CC1=NNC(=O)/C1=C\c1cn(-c2ccccc2)nc1-c1ccc(F)cc1	95.8*
O=C(CSc1nc2ccccc2c(=O)n1CCc1ccccc1)NCc1ccco1	-0.8
CCN1C(=O)/C(=C\c2ccc(N(C)C)cc2Cl)OC1=S	0.0
CCOC(=O)c1cc(CC)sc1NC(=S)Nc1ccccc1C(F)(F)F	1.7
CC(C)(C)c1oc(C(=O)Nc2ccc3c(c2)oc2ccccc23)cc1COCC(F)(F)F	-0.5
CCCCC(O)(c1ccc(OC)cc1)C(CN1CCOCC1)c1ccccc1 (stereo unspecified)	0.0
COC(=O)CC(O)(CCCC(C)(C)O)C(=O)O[C@@H]1C(OC)=C[C@]23CCCN2CCc2cc4c(cc2[C@@H]13)OCO4 (stereo partly specified)	10.2*
Cc1ccc(-c2nn(-c3ccccc3)cc2/C=N/O)cc1	0.1
SMILES	A1 inh
CCOC(=O)c1c(NC(=O)CSc2cc(C)c3ccccc3n2)sc2c1CCC2	-0.4
COc1ccccc1/C=C/C=N\N1CCN(c2ccccc2)CC1	-0.8
CN(C)c1ccc(C(=C2C=CC(=[N+](C)C)C=C2)c2ccc(N(C)C)cc2)cc1	57.9*
CC(C)(C)OC(=O)Nc1ncnc2c1ncn2C1OC(CO)C2OC(C)(C)OC21 (stereo unspecified)	-0.2
O=C(CSc1nc2ccccc2c(=O)n1CCc1ccccc1)NCCc1ccccc1	-0.8
COc1ccc(-n2nc3c(c2NC(=O)/C=C\c2ccc4c(c2)OCO4)CS(=O)(=O)C3)cc1	0.6
